From publication PMC4552634, “A New Set of Chemical Starting Points with Plasmodium falciparum Transmission-Blocking Potential for Antimalarial Drug Discovery” (PLoS ONE, 2015)
Like-named read-outs stand apart in the source and are kept apart here. Hit rate of the full screen: of about 13,000 compounds, about 3,200 (25%) showed an effect of 50% or more. The list shows a part of the results.

Tested on: P. falciparum stage V gametocytes
Design: BacTiter-Glo ATP luminescence viability of purified stage V gametocytes in 384-well plates, per cent inhibition versus DMSO
Settings: 48 h, 5 µM, inhibitor

| Structure (SMILES) | % Inhibition [%] | % Inhibition (% Inhibition) [%] |
| --- | --- | --- |
| CN(CCCCN)Cc1ccc(-c2ccc(Cl)cc2)cc1 [TCMDC-140123] | 92.64 | – |
| CS(=O)(=O)c1cccc(-c2cnc(N)c3cc(-c4cccc(F)c4)ccc23)c1 [TCMDC-134493] | 8.942 | – |
| N#Cc1ccc(NC(=NCCc2c[nH]c3ccccc23)Nc2ccc(-c3ccccc3)cc2)c(O)c1 [TCMDC-140211] | -66.19 | – |
| CN(C)CCN(C)Cc1cccc(-c2ccc3c(Nc4cc(O)c(Cl)cc4F)ccnc3c2)c1 [TCMDC-138432] | 25.38 | – |
| O=C(Nc1cc(C(F)(F)F)ccc1Cl)c1ccc(Cn2cc(Br)cn2)cc1 [TCMDC-124912] | -0.3608 | – |
| COc1ccc2nccc(NCC3(O)CCC(NCc4cc5c(cn4)OCCO5)CC3)c2n1 (centres unmarked) [TCMDC-134312] | -33.45 | – |
| O=C(Nc1ccc(Cn2ncc(N3CCCNCC3)c(Cl)c2=O)cc1)Nc1cc(F)cc(C(F)(F)F)c1 [TCMDC-133317] | -20.94 | – |
| Cc1ccc(Cc2c(N)nc3nc(N)nc(N)c3c2C)cc1 [TCMDC-138063] | 9.056 | – |
| Cc1ccc(NC(=O)Nc2ccc(S(=O)(=O)c3ccc(NC(=O)Nc4ccc(C)c(Cl)c4)cc3)cc2)cc1Cl [TCMDC-124273] | 85.03 | – |
| N#Cc1cccc(NC(=O)Nc2ccc3c(c2)CN(Cc2c[nH]c4ncccc24)C3)c1 [TCMDC-141757] | 5.913 | – |
| Cc1cccc2[nH]c(-c3cccc(-c4cccc(NC(=O)C(C)CN(C)C)c4)c3)nc12 (stereo not drawn) [TCMDC-137110] | -50.7 | – |
| CN(C)CCOc1ccc2[nH]c(-c3cccc(OCc4ccccc4)c3)nc2c1C#N [TCMDC-133765] | 4.095 | – |
| Cc1cccc2[nH]c(-c3cccc(-c4cccc(NC(=O)c5ccc(=O)[nH]n5)c4)c3)nc12 [TCMDC-137033] | -59.71 | – |
| CN1CCN(c2nc(NCCc3ccc(O)cc3)nc(NCc3ccccc3-c3ccc(C(F)(F)F)cc3)n2)CC1 [TCMDC-138322] | -8.259 | – |
| O=[N+]([O-])c1cccc(Nc2cncc(-c3ccc(CO)cc3)c2)c1 [TCMDC-136670] | 46.28 | – |
| CC(C)CNCc1cccc(-c2cccc(CNC3CCN(Cc4ccccc4)CC3)c2)c1 [TCMDC-140479] | 106.4 | – |
| COc1ccc(Cc2nc3c(n2C(C)=O)SC(c2ccc(Cl)c(Cl)c2)=NN3C(C)=O)cc1 [TCMDC-125189] | 18.21 | – |
| O=C(NC1CCC(CN2CCC(c3c[nH]c4ccccc34)CC2)CC1)[C@H]1Cc2ccccc2CN1 (some centres unmarked) [TCMDC-140311] | 105 | – |
| COc1cccc(C(=O)Nc2nc3c(s2)CCN(Cc2ccccc2N2CCNCC2)CC3)c1.O=C(O)C(F)(F)F [TCMDC-134190] | 63.98 | – |
| CCN1CCN(c2cc(C)c3cc(NC(=O)c4cccc([N+](=O)[O-])c4)ccc3n2)CC1 [TCMDC-125577] | 8.914 | – |
| Cc1cccc2nc(-c3cccc(-c4ccc(CNCc5cccc(N)c5)cc4)c3)[nH]c12.O=C(O)C(F)(F)F [TCMDC-132930] | -5.493 | – |
| O=C(Nc1cccc(CN2CCCN(Cc3cccnc3)CC2)c1)c1cc2ccccc2s1 [TCMDC-141868] | 50.41 | – |

| Structure (SMILES) | % Inhibition [%] | % Inhibition (% Inhibition) [%] |
| --- | --- | --- |
| CC(C)Nc1ccc(Nc2ccnc3cc4ccccc4cc23)cc1 [TCMDC-123916] | -35.26 | – |
| CCNc1cc(C(=O)N[C@@H](Cc2ccccc2)[C@H](O)CN[C@@H](C)c2cccc(OC)c2)cc(N2CCCC2=O)c1 [TCMDC-138824] | -0.5109 | – |
| O=C(Nc1ccc2c(c1)CCN2C1CCN(Cc2cccc(F)c2F)C1)c1ccco1 (centres unmarked) [TCMDC-135067] | 14.1 | – |
| CN(C)CCCNCc1ccc(-c2ccc(F)c(Cl)c2)o1 [TCMDC-125238] | 41.34 | – |
| Cn1cccc1C(=O)NCC(CCNc1cc(=O)c2ccccc2[nH]1)NCc1cc(Br)cc(Br)c1 (centres unmarked) [TCMDC-140218] | -44.96 | – |
| COc1cccc(CNCC(C)(C)c2nc(-c3ccc(Cl)c(O)c3)c(-c3ccncc3)[nH]2)c1 [TCMDC-140687] | -54.89 | – |
| O=C(C=Cc1ccc(F)c(Br)c1)N1CCC(CN2CCC(c3c[nH]c4ccccc34)CC2)CC1 [TCMDC-139914] | -25.75 | – |
| CCC(CC(NCCCCNC(=O)c1ccc(NC(=O)c2ccc(Cl)cc2)cc1)c1ccccc1)c1ccccc1OC (centres unmarked) [TCMDC-138580] | – | -0.1612 |
| CCCCc1cc(Cc2cnc(N)nc2N)cc(OC)c1OC [TCMDC-137876] | -18.26 | – |
| Cn1c(N)c(N=O)c(=O)[nH]c1=O [TCMDC-123469] | -4.943 | – |
| NC(=O)c1ccsc1NC(=O)CNC(c1ccccc1)c1ccccc1 [TCMDC-125458] | 2.042 | – |
| CCn1ccc2c(N3CCCCS3(=O)=O)cc(C(=O)N[C@@H](Cc3ccccc3)[C@H](O)CNC(C)(C)c3cccc(C(F)(F)F)c3)cc21 [TCMDC-135317] | 87.8 | – |
| COc1ccc(CN2CCN(CCOC(c3ccccc3)c3ccc(Cl)cc3)CC2)c(O)c1 (centres unmarked) [TCMDC-135692] | 28.74 | – |
| O=C1C(c2ccccc2)=C(Nc2cccc([N+](=O)[O-])c2)c2ccccc21 [TCMDC-125484] | 25.85 | – |
| CCN(CC)CCCC(C)Nc1ccnc2cc(C#N)ccc12 (centres unmarked) [TCMDC-138027] | -9.256 | – |
| O=C(NC1CCN(Cc2ccccc2O)C1)c1cccc(C(F)(F)F)c1 (centres unmarked) [TCMDC-141744] | -4.979 | – |
| COc1cc2nc(NCCCOC(C)C)n3nc(-c4ccccc4)nc3c2cc1OC [TCMDC-124450] | 5.714 | – |
| Cc1onc(-c2ccc(Cl)cc2)c1-c1ccnn1S(=O)(=O)c1ccc(Cl)cc1 [TCMDC-123770] | 63.51 | – |
| COc1ccc(NC(=O)[C@H](Cc2ccccc2)Nc2cc(C)nc(Nc3ccccc3)n2)cc1 [TCMDC-134733] | -3.042 | – |
| CC(CCCCC(=O)Nc1ccc(C(F)(F)F)cc1)NCC(O)c1cccc(Cl)c1 (centres unmarked) [TCMDC-131538] | 28.83 | – |
| Cc1cccc2nc(-c3ccc(-c4ccc(CN5CCN(CC6CCCN(C)C6)CC5)cc4)s3)[nH]c12.O=C(O)C(F)(F)F (centres unmarked) [TCMDC-133899] | 90.54 | – |
| Cn1nc(-c2ccc(NC(=O)Nc3cc(C(F)(F)F)ccc3F)c(F)c2)c2cnc(NCCCn3ccnc3)nc21 [TCMDC-141612] | 3.105 | – |
